According to PubChem BioAssay AID1159580 (chemical genetic matrix, 2015):
Screen size: about 5,500 compounds; about 2,000 (36%) were called active. About 18% were inconclusive and are not listed. Rule as the data show it: active = normalized growth mostly below about 0.91 (no sharp cut-off); inconclusive = no clear call, values can overlap the other calls; inactive = mostly above about 0.92. The list shows a part of the results.

Assay: chemical genetic growth profiling, strain panel (AID 1159580);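 also: tested at 20 µM; growth read once vehicle control cultures reached saturation at 30 °C; 1 = growth at the plate median or of vehicle wells; lower values mean less growth of the strain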
Conditions: S. cerevisiae deletion strains, growth OD

Measured: normalized growth

COC(=O)C1=C(C)NC(C)=C(C(=O)OCC(C)C)C1c1ccccc1[N+](=O)[O-] (centres undefined)
inactive: locus YBR171W, strain sec66, active compounds read low 0.898 | locus YDL040C, strain nat1, active compounds read low 0.953 | locus YDR137W, strain rgp1, active compounds read low 0.866 | locus YDR159W, strain sac3, active compounds read low 0.958 | locus YDR195W, strain ref2 1.06 | locus YER111C, strain swi4, active compounds read low 0.945 | locus YML120C, strain ndi1, active compounds read low 0.978 | locus YOR001W, strain rrp6, active compounds read low 0.952 | locus YOR080W, strain dia2, active compounds read low 0.958 | locus YOR290C, strain snf2, active compounds read low 0.912 | locus YPL078C, strain atp4, active compounds read low 0.94
active: locus YAL021C, strain ccr4, active compounds read low 0.0808 | locus YAL026C, strain drs2, active compounds read low 0.216 | locus YAL030W, strain snc1, active compounds read low 0.239 | locus YBL061C, strain skt5, active compounds read low 0.19 | locus YBR009C, strain hhf1, active compounds read low 0.224 | locus YBR023C, strain chs3, active compounds read low 0.176 | locus YBR231C, strain swc5, active compounds read low 0.212 | locus YBR279W, strain paf1, active compounds read low 0.451 | locus YCL011C, strain gbp2, active compounds read low 0.257 | locus YCL016C, strain dcc1, active compounds read low 0.462 | locus YCL069W, strain vba3, active compounds read low 0.413 | locus YCR088W, strain abp1, active compounds read low 0.39 | locus YDL005C, strain med2, active compounds read low 0.193 | locus YDR001C, strain nth1, active compounds read low 0.468 | locus YDR069C, strain doa4, active compounds read low 0.0857 | locus YDR297W, strain sur2, active compounds read low 0.167 | locus YDR334W, strain swr1, active compounds read low 0.24 | locus YDR335W, strain msn5, active compounds read low 0.814 | locus YDR392W, strain spt3, active compounds read low 0.122 | locus YEL003W, strain gim4, active compounds read low 0.463 | locus YEL037C, strain rad23, active compounds read low 0.296 | locus YEL061C, strain CIN8 (second series), active compounds read low 0.33 | locus YER015W, strain faa2, active compounds read low 0.177 | locus YER016W, strain bim1, active compounds read low 0.52 | locus YER155C, strain BEM2 (second series), active compounds read low 0.259 | locus YFR010W, strain ubp6, active compounds read low 0.382 | locus YGL167C, strain pmr1, active compounds read low 0.214 | locus YGL173C, strain kem1, active compounds read low 0.098 | locus YGL227W, strain vid30, active compounds read low 0.769 | locus YGL240W, strain doc1, active compounds read low 0.259 | locus YGL253W, strain hxk2, active compounds read low 0.303 | locus YHR013C, strain ard1, active compounds read low 0.209 | locus YHR027C, strain rpn1, active compounds read low 0.164 | locus YHR030C, strain SLT2, active compounds read low 0.472 | locus YHR079C, strain IRE1, active compounds read low 0.385 | locus YHR142W, strain chs7, active compounds read low 0.209 | locus YJL092W, strain hpr5, active compounds read low 0.422 | locus YJL095W, strain BCK1 (second series), active compounds read low 0.112 | locus YJL095W, strain BCK1, active compounds read low 0.35 | locus YJL115W, strain asf1, active compounds read low 0.424 | locus YJL129C, strain trk1, active compounds read low 0.852 | locus YJL154C, strain vps35, active compounds read low 0.344 | locus YJL164C, strain tpk1, active compounds read low 0.16 | locus YJL166W, strain qcr8, active compounds read low 0.177 | locus YJL187C, strain SWE1, active compounds read low 0.206 | locus YJR066W, strain TOR1, active compounds read low 0.57 | locus YKL160W, strain elf1, active compounds read low 0.486 | locus YKR026C, strain gcn3, active compounds read low 0.559 | locus YKR091W, strain srl3, active compounds read low 0.589 | locus YLL001W, strain dnm1, active compounds read low 0.42 | locus YLL026W, active compounds read low 0.333 | locus YLL041C, strain sdh2, active compounds read low 0.279 | locus YLR027C, strain aat2, active compounds read low 0.22 | locus YLR113W, strain HOG1, active compounds read low 0.308 | locus YLR221C, strain rsa3, active compounds read low 0.342 | locus YLR258W, strain gsy2, active compounds read low 0.209 | locus YLR262C, strain YPT6 (second series), active compounds read low 0.114 | locus YLR320W, strain mms22, active compounds read low 0.159 | locus YLR342W, strain FKS1, active compounds read low 0.163 | locus YLR357W, strain rsc2, active compounds read low 0.452 | locus YLR370C, strain arc18, active compounds read low 0.273 | locus YLR384C, strain iki3, active compounds read low 0.75 | locus YMR058W, strain fet3, active compounds read low 0.0888 | locus YMR125W, strain sto1, active compounds read low 0.462 | locus YMR129W, active compounds read low 0.633 | locus YMR205C, strain PFK2, active compounds read low 0.179 | locus YMR231W, strain pep5, active compounds read low 0.141 | locus YNL071W, strain lat1, active compounds read low 0.194 | locus YNL183C, strain NPR1, active compounds read low 0.561 | locus YNL209W, strain ssb2, active compounds read low 0.111 | locus YNL248C, strain rpa49, active compounds read low 0.488 | locus YNL322C, strain KRE1 (second series), active compounds read low 0.403 | locus YNR049C, strain mso1, active compounds read low 0.551 | locus YOR070C, strain gyp1, active compounds read low 0.492 | locus YOR083W, strain WHI5, active compounds read low 0.43 | locus YOR106W, strain vam3, active compounds read low 0.135 | locus YOR231W, strain MKK1, active compounds read low 0.513 | locus YOR265W, strain rbl2, active compounds read low 0.204 | locus YOR270C, strain vph1, active compounds read low 0.153 | locus YPL051W, strain arl3, active compounds read low 0.129 | locus YPL106C, strain sse1, active compounds read low 0.299 | locus YPL240C, strain hsp82, active compounds read low 0.242 | locus YPL256C, strain CLN2, active compounds read low 0.415
